# PTHR1 ag = qHTS for PTHR1 Agonists: Primary Screen; Parathyroid hormone/parathyroid hormone-related peptide receptor (Homo sapiens), Q03431; HEK293 GP2 PTHR1 cells, GloSensor cAMP luminescence, 1 h; Potency, µM (doses to about 115 µM), without a hit: at the top dose activation, usual class: activators; actives 0.075% (n = 410,000); AID 743266, 2014; note: potency is the fitted concentration of half-maximal effect; nearly all actives have a fitted effect of over 55% in size
#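 HEK-293-derived GP2 cells expressing PTHR1 and a GloSensor cAMP reporter, 3,000/well, plated overnight, given luciferin plus IBMX (each 0.5 mM as added) for 1 h at 37 °C, then compound for 1 h at 37 °C. Luminescence was read after 15 min at room temperature.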
# D3 ag = qHTS of D3 Dopamine Receptor Agonist: qHTS. actives 0.58% (n = 410,000). D(3) dopamine receptor (Homo sapiens), P35462. D3R DiscoveRx beta-arrestin cells, luminescence, 90 min. max activation, %; in the data active = max activation above about 30%; note: 0% is about no effect
#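 Agonist-mode cell screen: cells plated at 1500/well and incubated overnight at 37 °C, then exposed to library compounds for 90 min at 37 °C. Detection reagent was added for 30–60 min at room temperature, and luminescence was read.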
# BRCA1 expr act = qHTS Assay to Identify Small Molecule Activators of BRCA1 Expression. Potency, µM (highest dose often 46.1 µM), without a hit: at the highest dose activation, actives largely listed as activators. MCF7-BRCA1-FFLuc reporter, luminescence, 48 h; response scale: scaled: vehicle 0%, 10 µM genistein 100%. actives 1.1% (n = 380,000); note: potency is the fitted concentration of half-maximal effect; nearly all actives have a fitted effect of over 80% in size
#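 Luminescence from a BRCA1-driven firefly luciferase in MCF7 cells was read after 48 h compound exposure at 37 C. Data normalized against DMSO and a 10microM genistein activation control, then curve-fitted across the titration.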
# RGS4 inhibitor = Inhibitors of Regulator of G Protein Signaling (RGS) 4: qHTS | Regulator of G-protein signaling 4 (Homo sapiens), P49798 | Transcreener GDP fluorescence polarization, RGS4-accelerated GTP hydrolysis | Potency, µM (titrated, usually from 114 µM), without a hit: top-dose activity change, negative = inhibition, actives largely listed as inhibitors | actives 0.039% (n = 390,000); note: potency is the fitted concentration of half-maximal effect; % is set by controls: 0 for no effect and ±100 for the full control effect; nearly all actives have a fitted effect of over 75% in size
# Target sequence (P49798 whole entry, looked up): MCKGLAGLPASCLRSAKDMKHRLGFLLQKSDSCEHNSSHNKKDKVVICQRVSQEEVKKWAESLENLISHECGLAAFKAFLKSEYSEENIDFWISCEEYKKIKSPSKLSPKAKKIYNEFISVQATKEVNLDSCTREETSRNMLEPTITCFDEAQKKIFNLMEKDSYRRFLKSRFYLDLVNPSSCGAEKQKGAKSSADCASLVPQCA
#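 MLSMR compounds (23 nl, pin-transferred) preincubated 10 min at room temperature with a 500nM (2x) first reagent, then RGS4 at 900nM (2x) plus Transcreener GDP mix added; fluorescence polarization (620/688 nm) read before and after 90 min at 30 °C.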
# DRD3 antagonist = qHTS of D3 Dopamine Receptor Antagonist: qHTS; D(3) dopamine receptor (Homo sapiens), P35462; D3R cells, DiscoveRx beta-arrestin luminescence, antagonist mode; hits give low values; max response, negative = inhibition, %; actives 2.5% (n = 360,000); AID 652054, 2013; in the data active = max response below about -50%; inconclusive = no clear call, values can overlap the other calls; note: % is set by controls: 0 for no effect and ±100 for the full control effect
#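 Cells expressing the human receptor were seeded at 1500 cells/well, incubated overnight at 37 degrees C in 5% CO2, then exposed to library compounds with dopamine controls for 90 minutes at 37 degrees C before luminescent detection.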
# B2AR arrestin = qHTS assay of beta-arrestin-biased ligands of beta2-adrenergic receptor; beta-arrestin recruitment to beta2AR, cell-based reporter; Potency, µM (series often up to 46.1 µM), without a hit: top-dose activation, most hits filed as activators; actives 0.02% (n = 330,000); Beta-2 adrenergic receptor (Homo sapiens), P07550; AID 492947, 2010;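 note: potency is the fitted concentration of half-maximal effect; 0% = DMSO controls and full agonism = EC100 isoproterenol or metaproterenol; nearly all actives have a fitted effect of over 65% in size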
# Target sequence (P07550 whole entry, looked up): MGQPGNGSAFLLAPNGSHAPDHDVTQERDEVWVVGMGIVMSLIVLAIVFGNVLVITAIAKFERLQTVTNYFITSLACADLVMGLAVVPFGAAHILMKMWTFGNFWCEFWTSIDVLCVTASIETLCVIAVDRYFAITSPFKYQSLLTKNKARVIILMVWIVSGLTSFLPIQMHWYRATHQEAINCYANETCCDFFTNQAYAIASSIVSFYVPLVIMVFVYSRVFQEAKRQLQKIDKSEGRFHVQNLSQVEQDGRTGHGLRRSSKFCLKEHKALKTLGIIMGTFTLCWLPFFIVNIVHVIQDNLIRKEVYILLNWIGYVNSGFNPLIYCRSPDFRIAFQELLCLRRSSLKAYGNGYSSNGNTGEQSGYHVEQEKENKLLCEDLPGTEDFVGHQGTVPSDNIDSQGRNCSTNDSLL
# * = called active by the depositor; i = inactive; ? = inconclusive; . = not tested or not shown; ! = not confirmed by another sample; [ ] = remark or other dose. An excerpt weighted towards active compounds, which were near 3.7% of everything screened. Unless noted, calls come from the whole dose curve; as a rule, active = well fitted curve in the direction sought with a large enough effect; inconclusive = small, poorly fitted or top-dose-only effect, or another doubt; inactive = no such curve, though single readings can be large; an effect the other way counts as inactive or inconclusive.
SMILES,PTHR1 ag,D3 ag,BRCA1 expr act,RGS4 inhibitor,DRD3 antagonist,B2AR arrestin
CCOC(=O)c1c(CN2CCN(C)CC2)oc2ccc(O)cc12,i,-2.8,-3.2%,-10.2%,-54.4*,-0.9%
Cc1ccc(C)c(S(=O)(=O)Nc2ccccc2C(=O)Nc2ccccc2N2CCOCC2)c1,-25.6%,-4.5,-18.6%,-31.1%,-57.4*,0.1%
O=C(CN1C(=O)NC2(CCCC2)C1=O)N1CCCSC1=Nc1ccccc1,i,3.1,-14.6%,-5.5%,12.3,-1.6%
CCCN(CCC)c1ncnc2c1cnn2-c1ccc(OC)cc1,-33.2%,33.7*,?,-20.4%,32.6,-0.1%
Cc1cc(C(=O)COC(=O)Cc2n[nH]c(=O)c3ccccc23)c(C)n1CC(F)(F)F,-12.2%,0.9,-0.1%,-20.7%,19.0,0.4%
CCCCOc1ccc(C2CCC(C(C)=O)C(C)C2)cc1 (stereo unspecified),-6.8%,-2.0,10µM*,9.7%,-17.5,-0.5%
Cc1ccc(S(=O)(=O)N2CCCCC2)cc1NC(=O)Cn1cc(C(F)(F)F)ccc1=O,-23.8%,-2.7,1.7%,-15.3%,-13.0,0.4%
COc1cc(NS(=O)(=O)c2ccc(C)cc2)c2ncccc2c1,-9.3%[57.5 µM],-16.3,-90.8%,-37.6%,-55.0*,1.8%
O=[N+]([O-])c1ccc2c(c1)S(=O)(=O)C=C2,.,.,.,21.2µM*,.,.
CC(=O)O[C@H]1C[C@@H]2CC[C@@H]3[C@H](CC[C@@]4(C)[C@H]3C[C@H](N3CC[N+](C)(C)CC3)[C@@H]4OC(C)=O)[C@@]2(C)C[C@@H]1N1CC[N+](C)(C)CC1,.,12.3,.,.,.,.
Cc1cccc(N(C)C(=O)CCS(=O)(=O)c2cc3c(cc2Cl)NC(=O)CO3)c1,i,0.4,0.8%,0.4%,6.3,-0.4%
COc1cccc(N2CCN(C(=O)CC(NC(=O)c3ccccc3)c3ccccc3)CC2)c1 (stereo unspecified),i,-9.5,-11.6%,-2.9%,-54.3*,-0.8%
O=C(c1cc(COc2ccc(F)cc2Cl)on1)N1CCSCC1,-13.0%,0.3,6.31µM*,-2.9%,-13.2,0.0%
CCCCOc1ccc(S(=O)(=O)NC(=O)C2(C)CCN2C(=O)c2c(C)noc2C)cc1 (stereo unspecified),i,-4.2,5.0%,.,-10.7,.
COCCCNC(=O)[C@H](Cc1ccccc1)NC(=O)CC[C@H]1O[C@@H](n2ccc(=O)[nH]c2=O)[C@H](O)[C@@H]1O,-21.6%,-8.5,9.1%,.,-55.8*,.
COC(=O)c1ccc(Cn2nnc3sc4c(c3c2=O)CCCC4)cc1,i,1.5,.,12.3%,.,.
Clc1cccc(OCCN2CCOCC2)c1,i,3.6,21.5%,31.0%,-66.2*,-0.2%
O=C(NNC1=C(C(=O)C(F)(F)F)CCC1)c1ccccc1O,-18.9%[57.5 µM],-2.3,-65.5%,-3.3%,?,-0.4%
COc1ccc([N+](=O)[O-])c(O)c1C(C)=O,-4.9%,0.2,-5.7%,12.8%,-8.2,.
Cc1nn(C)c2c1c(-c1ccccc1)cc(=O)n2CC(=O)Nc1ccccc1C(F)(F)F,i,16.7,.,-17.5%,.,.
Cc1ccccc1N1CCN(Cc2c[nH]c3ccccc23)CC1,3.98µM*,-26.5,9.9%,-26.8%,-86.4*,0.2%
Cc1cccc(NC(=S)NNC(=O)c2nn(C)cc2Cl)c1,-11.1%[57.5 µM],-4.4,-16.9%,-31.8%,-98.8*,-0.6%
COC(CNC(=O)c1ccc(N2CCCC2=O)cc1)OC,-25.8%,0.7,-0.9%,5.4%,-50.9*,-0.2%
CCOC(=O)C(NC(C)=O)C(=O)Nc1c(C)cccc1C (stereo unspecified),i,0.8,-6.7%,-26.6%,14.5,-0.1%
COc1ccccc1/C=C/CN1CCC(Oc2ccc(C(=O)N3CCCCC3)cc2)CC1,-5.7%,-50.4,-23.4%,-12.7%,-104.7*,3.0%
SMILES,PTHR1 ag,D3 ag,BRCA1 expr act,RGS4 inhibitor,DRD3 antagonist,B2AR arrestin
O=C1c2ccccc2C(=O)N1CCC#Cc1ccc2cc(CCCO)oc(=O)c2c1,i,33.1*,-21.9%,-12.0%,82.9,-0.4%
C[C@H]1CN(S(=O)C(C)(C)C)[C@@H](CCO)/C1=C\c1ccccc1 (stereo partly specified),i,-0.7,17.2%,3.6%,-7.2,.
COc1cc(NC(=S)NC(=O)CCc2ccccc2)cc(OC)c1,-17.6%,-11.6,-28.2%,-12.1%,-52.5*,6.7%
Cc1cccc(C)c1NC(=O)CN(C)C(=O)c1ccccc1Sc1ccccc1C#N,-21.1%,1.1,-15.9%,-25.6%,1.6,0.3%
CNC(C)CCC=C(C)C (stereo unspecified),.,-19.7,.,.,.,.
CN(C)c1ccc(C#Cc2ccc3cc(CCCO)oc(=O)c3c2)cc1,-56.4%,8.1,3.16µM*,-12.7%,-12.5,-2.1%
O=[N+]([O-])c1cccc(-c2nnc(-c3ccccc3)o2)c1,-12.4%,-11.8,72.1%,-9.5%,-18.7,0.0%
COc1ccc(NS(=O)(=O)c2cc(NC(=O)c3ccco3)ccc2N2CCCC2)cc1,i,-5.5,-40.9%,6.9%,-56.5*,-0.2%
CCN(C[C@H]1N[C@@](Cc2ccccc2)(C(=O)OC)[C@H]2C(=O)N(Cc3ccccc3)C(=O)[C@@H]12)S(=O)(=O)c1ccccc1,i,-14.2,0.0%,-1.5%,-72.2*,0.1%
Cc1ccc(-c2nc3cccnc3o2)cc1NC(=O)COc1ccc(C(C)(C)C)cc1,-18.7%,78.9*,-57.2%,-25.9%,103.4,-0.1%
O=S(=O)(c1ccc(F)cc1F)N1CCN(CCO)CC1,-39.5%,4.7,3.8%,-14.9%,6.8,.
FC(F)(F)c1ccccc1Cc1c(-c2ccc(Cl)cc2)nc2ccc(Br)cn12,4.2%,-7.4,54.4%,.,-54.2*,.
CC1(C)C/C(=N\NC(=S)Nc2ccccc2F)c2cc(O)ccc2O1,i,-8.1,-62.2%,-23.5%,-53.5*,?
COc1ccc(NC(=O)c2oc3ccccc3c2NC(=O)COc2ccccc2OC)c(OC)c1,i,58.3*,-29.2%,21.9%,-1.4,-1.0%
O=C(O)c1ccc(N/N=C/C=C/c2ccc([N+](=O)[O-])o2)cc1,-11.7%,-11.7,-26.1%,-7.9%,-53.4*,0.1%

# Screening results from PubChem BioAssay.
